Measured values published in ChEMBL document CHEMBL3988442, “University of Dundee, Small-Polar-MMV Screening Library” (2021).
The campaign covered roughly 48,000 compounds. About 13,000 (27%) showed an effect of 50% or more. This is one part of the list.

The compounds below were run on Wolbachia pipientis (assay: Anti-Wolbachia Cell-Based Screen). Settings: 5 µM.
Assay type: functional
Parameters: scale not given: in the data most compounds retested in dose-response had high values

Compound	Percent Effect [%]
CCCc1n[nH]c(C2CN(C(=O)Cn3ccccc3=O)CCO2)n1 (stereo not drawn)	125.8
Cc1nnc(CN(C)C2CCN(c3cccc(-c4cscn4)c3)CC2)o1	-15.24
CCn1ccnc1-c1nc2cc(S(=O)(=O)N3CCCC3)ccc2n1C	-1.841
CC(C)[C@@H]1CN(c2ccc(F)cn2)C[C@H]1NS(C)(=O)=O	-10.09
O=C(Cn1cccn1)N1CCC(Oc2cnccn2)CC1	4.434
CCc1cnc(N2CC[C@@H]3CN(C(=O)c4ccco4)CCO[C@@H]3C2)nc1	10.92
CC(C)(C)CC(=O)Nc1ccc(S(C)(=O)=O)nc1	8.515
CC(C)OCCN1CCC(N2CCN(C)C2=O)CC1	7.095
Cc1cnn(CC2CCCN2C(=O)CCc2c(C)noc2C)c1 (stereo not drawn)	111.6
CC(C)NS(=O)(=O)c1cc(C(=O)O)cc(-c2ccccc2F)c1	2.884
CCN(CC)CCNC(=O)CCc1c(C)nn(-c2cccc(Cl)c2)c1C	114.7
NCC(=O)N1CCC2(CC1)CN(C(=O)Cc1ccc(Cl)cc1)CCO2	111
O=C(NCCn1cccc1)C(c1ccccc1)N1CCCC1 (stereo not drawn)	123.6
Cc1cc2cc(C(=O)N3C[C@H](O)[C@]4(CCCO4)C3)ccc2o1	113.6
COCC1CC2(CCN(Cc3cnn(C)c3)CC2)CN1c1ncccn1.O=C(O)C(F)(F)F.O=C(O)C(F)(F)F (stereo not drawn)	-8.289
NC(=O)c1cccnc1N1CCN(c2ncnc3c2CCNC3)CC1	-13.85
NC(=O)c1nc2c(s1)CCN(C(=O)Nc1ccccc1)CC2	118.3
Cn1nc(C#N)c2c1CN(C(=O)c1c[nH]cn1)CCC2	-11.9
CCC1=N[C@@]2(CC[C@@H]3CN(S(=O)(=O)N(C)C)C[C@@H]32)C(=O)N1CC(C)C	-19.59
Fc1cnc(N2CC[C@@H]3O[C@H](COCc4ccccn4)CC[C@@H]32)nc1.O=C(O)C(F)(F)F.O=C(O)C(F)(F)F	-8.752
CCN(CC)CC[C@H]1CN(C(=O)CC(C)(C)C)CC[C@H]1CC(=O)O	-10.9
CC(=O)N(Cc1noc(C)n1)C1CCN(Cc2ncc(C(C)C)o2)C1 (stereo not drawn)	142.1
CC(C)n1cc(C(=O)N2Cc3ccccc3OC3(CCOCC3)C2)cn1	-9.745

Compound	Percent Effect [%]
O=C(O)C(F)(F)F.O=C(c1cscn1)N1CC[C@@H]2[C@@H]1CCN2CC1CCOC1 (stereo partly drawn)	116.3
Cc1nn(-c2ccccn2)c(C)c1[C@@H]1C=C[C@@H](NC(=O)NC(C)C)C1	4.559
Cc1cc(C)c(CNC(=O)N(C)Cc2nnc3n2CCC3)c(=O)[nH]1	2.2
COc1cc(N2CC[C@H]3OCC[C@@]3(COc3nccc(C)n3)C2)ncn1	-2.077
CCn1cc(NC(=O)C2CCN(Cc3noc(C(C)C)n3)CC2)cn1	3.174
CC(=O)N1CCC2(CC1)CC(N1CCOCC1)c1ccc(C)cc12.O=C(O)C(F)(F)F (stereo not drawn)	0.6002
CCCc1n[nH]c(C2CN(C(=O)c3ccco3)CCO2)n1 (stereo not drawn)	-0.9471
CCC(O)CN1CCN(C(=O)c2sccc2C2CC2)CC1 (stereo not drawn)	131.2
CN(C)c1ccc(C(=O)N2CCCCC2CC(N)=O)c(F)c1 (stereo not drawn)	-10.13
Cc1cc(F)c(S(=O)(=O)N(C)CCn2cccn2)cc1F	-6.407
CC(C)OCc1nn(C)c2c1CN(Cc1cccs1)CC2.O=CO	90.1
CC(C)OCCn1nnnc1Cc1ccc(Br)cc1	-13.25
Cc1nc(COc2nc(C(C)C)no2)cs1	5.061
CCOCc1nc2c(c(N3CC=CC3)n1)CCN(Cc1ccco1)CC2	-6.095
CCN(CC)C(=O)C1CCCN(c2ncnc3oc(C)nc23)C1 (stereo not drawn)	73.24
O=C(Nc1cc(-n2cccc2)ccc1F)N1CCCC1	-21.77
CN(CCO)Cc1nnc(C2CCN(C(=O)CN3CCCC3)CC2)n1C	-20.27
COCCN1CCO[C@@H]2CN(Cc3sccc3C)C[C@@H]2C1.O=C(O)C(F)(F)F.O=C(O)C(F)(F)F	-3.44
CC(C)Cn1cc(NC(=O)NCC2CCN(c3ccccc3)C2)cn1 (stereo not drawn)	-4.161
CNc1ncc(CN(C)C(=O)CCc2[nH]nc3c2CCCC3)cn1	98.75
Cc1cc2[nH]c(=O)c(=O)[nH]c2cc1S(=O)(=O)NC1CCC(C)CC1 (stereo not drawn)	107.5
CNS(=O)(=O)CC1CCCN1c1ccc(Cl)cn1 (stereo not drawn)	-0.6453
CCc1c(O)n(C(C)CC)c(SCC(=O)c2ccccc2)nc1=O (stereo not drawn)	125.3

Compound	Percent Effect [%]
Cc1cc(N2CCC(N(C)C(=O)Nc3ccccc3)CC2)nc(C)n1	1.821
CCC(CNC(=O)c1ccc(C(N)=O)cc1)Oc1cccc(F)c1 (stereo not drawn)	-8.287
CS(=O)(=O)NCCN1CCSCC1c1ccc(Cl)cc1 (stereo not drawn)	7.054
Cc1cncc(C(=O)N2CCCCC2c2nc[nH]n2)c1 (stereo not drawn)	2.614
Cn1ccnc1CN1CCC2(CC1)CN(c1cncnc1)C(=O)CO2.O=C(O)C(F)(F)F	-21.12
N#Cc1cc2c(=O)n(CC(O)C(F)(F)F)ccc2[nH]c1=O (stereo not drawn)	-28.05
CCCn1ncc(-c2ccnc(NC3CCSC3)n2)c1C (stereo not drawn)	-13.99
C[C@@H]1CN(Cc2ccccc2)CCN1C(=O)NCc1nccs1	-1.817
CCNc1ccnc(N2CCCC(CCOC)(C(=O)O)C2)n1 (stereo not drawn)	-0.7265
Cc1nsc(NC(=O)N2CCCCC2CCO)n1 (stereo not drawn)	17.59
Cc1noc([C@]23COC[C@H]2CN(C(=O)C2CCOCC2)C3)n1	-8.72
CNC(=O)CS(=O)(=O)C1CCN(S(=O)(=O)c2ccccc2Br)CC1	9.932
CCSc1ccccc1C(=O)NCCn1nc(C(F)(F)F)n(C)c1=O	-21.23
O=C(O)c1ccccc1-n1cc(CN2CCOC(c3cc[nH]n3)C2)cn1 (stereo not drawn)	92.78
CN(C)C[C@@H]1C[C@@H]2CN(C(=O)Cc3cccs3)CC[C@@H]2N1C	87.94
CSc1cccc(NC(=O)N2CCCC(CNC(=O)c3ccco3)C2)c1 (stereo not drawn)	-2.877
CCn1cnnc1CCNC(=O)C1COc2ccc(OC)cc2C1 (stereo not drawn)	0.6591
CCc1nc(C)sc1CN1CC[C@](O)(CC)[C@H](O)C1	116.1
CCCc1cncnc1N1CCC(NCCc2ccc(O)cc2)CC1	1.389
CN(C(=O)Cn1nc(-c2ccc(F)cc2)oc1=O)C1CCS(=O)(=O)C1 (stereo not drawn)	-25.19
Cn1nc(CNC(=O)C2CCN(S(C)(=O)=O)CC2)cc1C1CC1	134.6
Cc1occc1C(=O)N1C[C@H]2CCCC(OCc3cccnc3)[C@H]2C1.O=C(O)C(F)(F)F (stereo partly drawn)	-5.108
